VDR inhibitor: inhibitors of human vitamin D receptor; P11473; VDR-SRC2-3 peptide fluorescence polarization, 2 h; Potency, µM, without a hit: max response, negative = inhibition, usual class: inhibitors; hit rate 0.93% among 400,000; AID 504847
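Fluorescence polarization assay measuring small-molecule disruption of VDR binding to the coregulator peptide SRC2-3. Compounds were pin-transferred (23 nl) into the reagent mix and incubated 2 h at room temperature before reading.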
Sfp inh: inhibitors of Bacillus subtilis Sfp phosphopantetheinyl transferase; Potency, µM, inactives show largest response in the series, negative = inhibition, actives largely listed as inhibitors; Biochemical Sfp PPTase activity, qHTS; Q9F4F7; hit rate 3.5% among 310,000;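 further: the enzyme is Sfp with the accession as filed and its product quenches rhodamine fluorescence; 0% = enzyme reaction without inhibitor and -100% = no enzyme wells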
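Fluorescence-quenching assay with 15 nM Sfp, 5 uM rhodamine-CoA and 12.5 uM BHQ-2-labelled ybbR peptide in pH 7.6 Hepes/MgCl2 buffer. Enzyme was pre-incubated with compound for 15 min at room temperature. Rate was taken from the 30-min fluorescence change (525/598 nm).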
rTrxR1 inhibitor: rat TrxR1 inhibition. O89049. recombinant rTrxR1, NADPH fluorescence consumption, selenite substrate. Potency, µM (titrated, usually from 114 µM), inactives show top-dose activity change, negative = inhibition, actives largely listed as inhibitors. hit rate 1% among 390,000; further: nearly all actives have a fitted effect of over 65% in size
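Rat TrxR1 (90 nM in the dispensed reagent) was pre-reduced with 400 uM NADPH for 5 min at room temperature, then incubated with compound for 15 min. After 400 uM selenite was added, NADPH fluorescence (Ex 340/Em 450 nm) was followed for 8 min.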
PLK1 PBD block: blocks phosphopeptide binding to human PLK1 polo-box domain. P53350. Plk1 PBD binding of FITC phosphopeptide, fluorescence polarization. Potency, µM, without a hit: max response, negative = inhibition, actives largely listed as inhibitors. hit rate 2.8% among 360,000; further: series mostly up to about 57 µM; nearly all actives have a fitted effect of over 65% in size
mIDH1 inhibitor: human IDH1 R132H inhibition. O75874. hit rate 0.093% among 390,000. AID 602179. Potency, µM (highest dose often 76.6 µM), for inactives: at the top dose activity change, negative = inhibition, usual class: inhibitors. IDH1-R132H enzyme, NADPH consumption, diaphorase/resazurin fluorescence; further: nearly all actives have a fitted effect of over 65% in size
Target sequence (O75874 whole entry R132H, stated change not applied): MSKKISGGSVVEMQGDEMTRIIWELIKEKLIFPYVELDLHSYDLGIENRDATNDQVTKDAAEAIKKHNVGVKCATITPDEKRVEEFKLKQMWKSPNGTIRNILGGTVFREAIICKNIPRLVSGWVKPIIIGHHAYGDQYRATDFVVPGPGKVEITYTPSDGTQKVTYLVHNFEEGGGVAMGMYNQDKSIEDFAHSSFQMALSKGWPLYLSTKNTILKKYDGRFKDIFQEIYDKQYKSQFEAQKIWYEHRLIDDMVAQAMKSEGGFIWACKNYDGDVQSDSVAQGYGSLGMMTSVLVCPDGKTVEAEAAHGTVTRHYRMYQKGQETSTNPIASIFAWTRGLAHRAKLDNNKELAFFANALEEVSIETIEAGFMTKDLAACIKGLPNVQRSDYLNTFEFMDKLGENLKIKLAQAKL
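IDH1-R132H (0.5 ug/mL dispensed) in pH 7.5 Tris buffer was preincubated 30 min with compound, then given a substrate mix of 0.016 mM NADPH and 2 mM alpha-KG for 80 min at room temperature; remaining NADPH was read by diaphorase/resazurin fluorescence.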
TrxR1 substrate: rat thioredoxin reductase 1 substrate activity; O89049; Potency, µM (top dose mostly 114 µM), inactives show top-dose activity change, negative = substrate turnover; hit rate 0.01% among 390,000; purified TrxR1 substrate turnover, NADPH consumption readout; further: nearly all actives have a fitted effect of over 50% in size
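Rat TrxR1, dispensed at 90 nM, was prereduced with 400 uM NADPH (final) for 5 min at ~22 deg C, then incubated with compound 15 min before 400 uM selenite. A first-read NADPH fluorescence drop versus no-compound background flagged substrates.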
Starred values were filed as active, the others as inactive; ? = inconclusive; · = not tested or not shown; [ ] = another dose, or the depositor's remark. In the library only some 5.2% were active in any assay of this set; here they are far more common. The call rests on the fitted dose curve; in most records, active means well fitted curve in the direction sought with a large enough effect; inconclusive means small, poorly fitted or top-dose-only effect, or another doubt; inactive means no such curve, though single readings can be large; an effect the other way counts as inactive or inconclusive. Unless noted, on the % scale 0 is the no-effect control and ±100 the full control effect; potency means the concentration at half of the fitted maximal effect.

SMILES | VDR inhibitor | Sfp inh | rTrxR1 inhibitor | PLK1 PBD block | mIDH1 inhibitor | TrxR1 substrate
COc1cc(Nc2ncc3c(n2)CCN(Cc2cccc(C)c2)C3)cc(OC)c1 | 18% | · | 17%[57.1 µM] | · | · | 1%[57.1 µM]
COc1ccc(CNS(=O)(=O)c2ccc3c(c2)C(C)(C)C(=O)N3C)cc1OC | 15% | · | 12%[57.1 µM] | · | 8% | 6%[57.1 µM]
CCCCC1(C)NC(=S)N2N1C(=S)NC2(C)CCCC (stereo not drawn) | 79µM* | 56µM* | ? | 0% | 13% | 5%[57.1 µM]
Cc1ccccc1Nc1nc(CSc2nnc(-c3ccoc3C)n2C)cs1 | -6% | 20µM* | 50µM* | -17% | 3% | -7%
COc1ccc(NC(=S)c2ccncc2)cc1 | -20% | -1% | ? | -6% | 3% | ?
CCCCn1nnnc1NCc1cccnc1 | -26% | -3% | -30%[57.1 µM] | 3µM* | -5% | -2%
Cc1cccc(N2CCN(CCNC(=O)Nc3ccc(Cl)cc3)CC2)c1C | -23% | · | 3% | · | -10% | -7%
Cc1ccccc1-c1nnc(SCC(=O)N(C)C2CCCCC2)o1 | 8% | · | 17% | · | · | -3%
Cc1ccc(C2=NN(C(=O)CCl)C(c3cccs3)C2)o1 (stereo not drawn) | -14% | 50µM* | 10µM* | -11% | 3% | 0%[57.1 µM]
COC(=O)CNC(=O)Nc1cc(C(=O)NCc2ccc(C)cc2)ccc1N1CCCC1 | 13% | · | 23%[57.1 µM] | · | 0% | 5%[57.1 µM]
CC(C)Sc1nc2c(c(=O)[nH]c(=O)n2C)n1CC(O)COc1ccccc1 (stereo not drawn) | 3% | ? | 19%[57.1 µM] | 24µM* | 11% | -11%[57.1 µM]
COc1ccccc1CN(Cc1cc2c(C)ccc(C)c2[nH]c1=O)Cc1nnnn1Cc1ccco1 | 3% | 20µM* | 12%[57.1 µM] | -10% | -1% | 6%[57.1 µM]
COc1cccc(C2C(C(=O)OC(C)C)=C(C)N=c3s/c(=C\c4ccc(C(=O)O)cc4)c(=O)n32)c1 (stereo not drawn) | 89µM* | -24% | 11% | ? | 8% | 5%
NNC(=O)c1[nH]c2ccc([N+](=O)[O-])cc2c1-c1ccccc1 | 79µM* | -2% | 4%[57.1 µM] | -8% | -5% | -10%
Brc1cccc(C2Nc3cccc4cccc(c34)N2)c1 | -14% | -20% | 56µM* | ? | -9% | 1%
O=C1c2oc3ccccc3c(=O)c2C(c2cccs2)N1CCCN1CCOCC1 (stereo not drawn) | -14% | ? | 40µM* | -29% | 8% | -8%
COC(=O)/C=c1/s/c(=C(/C#N)C(=O)N2CCOCC2)n(-c2ccccc2)c1=O | -20% | 20% | ? | 27µM* | 7% | -20%
O=C(C[n+]1cccc(C(=O)Nc2ccccc2)c1)c1ccccc1 | · | · | · | -8% | · | ·
Cc1ccc([C@H]2N[C@]3(CCCN(CC4CCCCC4)C3=O)[C@H]3C(=O)N(C)C(=O)[C@@H]23)cc1 | · | · | · | -3% | 10% | ·
CCOC(=O)c1ccc(NC(=O)c2cccc3c2C(=O)N(CC2CCCO2)C3)cc1 (stereo not drawn) | -14% | -31% | 5%[57.1 µM] | 1% | -3% | 5%[57.1 µM]

Screening results deposited in PubChem BioAssay by National Center for Advancing Translational Sciences (NCATS).
